An excerpt weighted towards active compounds, which were near 0.37% of everything screened.
Rac1 wt GTP bind = modulators of human Rac1 wildtype GTP binding; P63000; AID 757; 0.27% of 190,000 active; GST-Rac1 beads, fluorescent GTP binding, flow cytometry; actives lie on both sides; 0 = cold GTP competed, 100 = untreated; GTP binding activity (% of control), % at 10 µM;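 active means GTP binding activity at least 20 points away from the 100% control level, either lower or higher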
Rab2A wt mod = changes GTP binding to wildtype dog Rab2A, up or down | GTP binding activity, % at 10 µM | 0.19% of 190,000 active | GST-Rab2 wt beads, Bodipy-GTP binding, flow cytometry | AID 760 | P61105;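 active means GTP binding activity at least 20 points away from 100%, either lowered or raised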
Rab7 wt modul = modulators of GTP binding to dog Rab7 wildtype GTPase; GST-Rab7 beads, fluorescent GTP binding, flow cytometry; actives lie on both sides; untreated = 100%, excess cold GTP = 0%; GTP binding activity (percent of control), % at 10 µM; 0.055% of 190,000 active;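 active means fluorescent GTP binding to Rab7 beads changed by at least 20 points from the 100% baseline, either direction, mostly lower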;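 further: median green fluorescence of bound Bodipy-FL-GTP per Rab7 bead population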
Cdc42 wt GTP = human Cdc42 wildtype GTP binding change, either direction; P60953; GST-Cdc42 beads, Bodipy-GTP binding, flow cytometry; actives lie on both sides; percent activity (GTP binding), % at 10 µM; 0.2% of 190,000 active; AID 761;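 active means percent activity GTP binding at least 20 points away from the 100% baseline, either down as inhibitor or up as activator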;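 further: median bead fluorescence of bound Bodipy-FL-GTP at 100 nM; below 100% means less GTP binding so inhibitor and above means activator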
Rac1 mut GTP = alters GTP binding to activated mutant human Rac1; AID 764; P63000; 0.11% of 190,000 active; GST-Rac1 activated beads, fluorescent GTP binding, flow cytometry; actives lie on both sides; 100% means binding = to untreated wells; percent activity (GTP binding), % at 10 µM;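 active means GTP binding at least 20 percentage points away from the 100% baseline, in either direction, so actives lie on both sides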
HRas wt GTP = changes GTP binding to wildtype human HRas | P01112 | GST-Ras wt beads, Bodipy-FL-GTP binding, flow cytometry; actives lie on both sides | GTP binding activity, % at 10 µM | 0.14% of 190,000 active;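 active means GTP binding activity at least 20% away from the 100% baseline, either lowered as inhibitor or raised as activator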
Target sequence (P01112 whole entry, looked up): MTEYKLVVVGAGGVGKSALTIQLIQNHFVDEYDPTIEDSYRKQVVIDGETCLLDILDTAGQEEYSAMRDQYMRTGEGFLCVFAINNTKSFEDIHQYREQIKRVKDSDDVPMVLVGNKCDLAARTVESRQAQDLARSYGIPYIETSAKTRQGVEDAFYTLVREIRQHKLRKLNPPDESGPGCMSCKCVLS
Hits are given with their value; . = inactive; [ ] = dose if it differs, or a comment.

SMILES | Rac1 wt GTP bind | Rab2A wt mod | Rab7 wt modul | Cdc42 wt GTP | Rac1 mut GTP | HRas wt GTP
[N-]=[N+]=NC1C[C@H](n2ccc(=O)[nH]c2=O)O[C@@H]1CO (some centres not stated) | . | . | . | . | . | .
O=c1[nH]c(=S)[nH]c(O)c1N=Nc1ccc2c(c1)OCO2 | . | . | . | . | . | .
COCCCn1c(N)c(C(=O)Nc2sc3c(c2C(=O)OC)CCCC3)c2nc3ccccc3nc21 | . | 66 | . | 67 | . | 65
CC(Oc1ccc(-c2ccccc2)cc1)C(=O)O (configuration not stated) | 157[activator] | 141[activator] | 126[activator] | 161[activator] | 130[activator] | 137[activator]
CN(CCc1nnc(N)s1)[N+](=O)[O-] | . | . | . | . | . | .
Cc1cc(C)cc(N2C(=O)NC(=O)/C(=C\C=C\c3ccco3)C2=O)c1 | 78 | . | . | 78 | . | .
COc1ccc(-c2cc(=NCCCCCC(=O)O)c3cc(C)ccc3o2)cc1 | 71 | 70 | . | 69 | . | 73
CC1(C)CC(n2[nH]c(=O)c3c2NC(=O)CSC3c2ccccc2)CCO1 (configuration not stated) | . | 75 | . | . | . | .
O=c1[nH]c(=S)[nH]c(O)c1N=Nc1cc2c(cc1[N+](=O)[O-])OCO2 | . | . | . | 79 | 79 | .
CCC(C)NC(=O)c1c(N)n(CCCOC)c2nc3ccccc3nc12 (configuration not stated) | . | . | . | . | . | .
CCCNC(=O)N1CCC2(CC1)OCCO2 | . | . | . | . | . | .
Cc1ccc(C2SCC(=O)Nc3c2c(=O)[nH]n3C2CCOC(C)(C)C2)cc1 (configuration not stated) | . | . | . | . | . | .
